# Experiments:
# [1] = molecular target: Serine/threonine-protein kinase PAK 6 (Homo sapiens) (UniProt Q9NQU5); conditions: at 1 µM;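 note: values are mean percent inhibition of PAK6 kinase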
# [2] = system: Tyrosine-protein kinase ABL1 (Homo sapiens), P00519 [E255K]; conditions: at 0.1 µM
# [3] = system: Tyrosine-protein kinase ABL1 (Homo sapiens), P00519 [E255K]; conditions: at 1 µM
# [4] = system: Tyrosine-protein kinase ABL1 (Homo sapiens), P00519 [H396P]; conditions: at 0.1 µM
# [5] = system: Tyrosine-protein kinase ABL1 (Homo sapiens), P00519 [H396P]; conditions: at 1 µM
# [6] = system: Tyrosine-protein kinase ABL1 (Homo sapiens), P00519 [M351T]; conditions: at 0.1 µM
# [7] = system: Tyrosine-protein kinase ABL1 (Homo sapiens), P00519 [M351T]; conditions: at 1 µM
# [8] = system: Tyrosine-protein kinase ABL1 (Homo sapiens), P00519 [Q252H]; conditions: at 0.1 µM
# [9] = system: Tyrosine-protein kinase ABL1 (Homo sapiens), P00519 [Q252H]; conditions: at 1 µM
# [10] = system: Tyrosine-protein kinase ABL1 (Homo sapiens), P00519 [T315I]; conditions: at 0.1 µM
# [11] = system: Tyrosine-protein kinase ABL1 (Homo sapiens), P00519 [T315I]; conditions: at 1 µM
# [12] = system: Tyrosine-protein kinase ABL1 (Homo sapiens), P00519 [Y253F]; conditions: at 0.1 µM
# [13] = system: Tyrosine-protein kinase ABL1 (Homo sapiens), P00519 [Y253F]; conditions: at 1 µM
# [14] = molecular target: Tyrosine-protein kinase ABL1 (Homo sapiens) (UniProt P00519); conditions: at 0.1 µM
# [15] = molecular target: Tyrosine-protein kinase ABL1 (Homo sapiens) (UniProt P00519); conditions: at 1 µM
# [16] = molecular target: ALK tyrosine kinase receptor (Homo sapiens) (UniProt Q9UM73); conditions: at 0.1 µM
# [17] = molecular target: ALK tyrosine kinase receptor (Homo sapiens) (UniProt Q9UM73); conditions: at 1 µM
# [18] = molecular target: Tyrosine-protein kinase ABL2 (Homo sapiens) (UniProt P42684); conditions: at 0.1 µM
# [19] = molecular target: Tyrosine-protein kinase ABL2 (Homo sapiens) (UniProt P42684); conditions: at 1 µM
# [20] = molecular target: Tyrosine-protein kinase receptor UFO (Homo sapiens) (UniProt P30530); conditions: at 0.1 µM;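 note: values are mean percent inhibition of AXL from the GSK PKIS screen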
# Sequence of Tyrosine-protein kinase receptor UFO (Homo sapiens) (P30530 whole entry): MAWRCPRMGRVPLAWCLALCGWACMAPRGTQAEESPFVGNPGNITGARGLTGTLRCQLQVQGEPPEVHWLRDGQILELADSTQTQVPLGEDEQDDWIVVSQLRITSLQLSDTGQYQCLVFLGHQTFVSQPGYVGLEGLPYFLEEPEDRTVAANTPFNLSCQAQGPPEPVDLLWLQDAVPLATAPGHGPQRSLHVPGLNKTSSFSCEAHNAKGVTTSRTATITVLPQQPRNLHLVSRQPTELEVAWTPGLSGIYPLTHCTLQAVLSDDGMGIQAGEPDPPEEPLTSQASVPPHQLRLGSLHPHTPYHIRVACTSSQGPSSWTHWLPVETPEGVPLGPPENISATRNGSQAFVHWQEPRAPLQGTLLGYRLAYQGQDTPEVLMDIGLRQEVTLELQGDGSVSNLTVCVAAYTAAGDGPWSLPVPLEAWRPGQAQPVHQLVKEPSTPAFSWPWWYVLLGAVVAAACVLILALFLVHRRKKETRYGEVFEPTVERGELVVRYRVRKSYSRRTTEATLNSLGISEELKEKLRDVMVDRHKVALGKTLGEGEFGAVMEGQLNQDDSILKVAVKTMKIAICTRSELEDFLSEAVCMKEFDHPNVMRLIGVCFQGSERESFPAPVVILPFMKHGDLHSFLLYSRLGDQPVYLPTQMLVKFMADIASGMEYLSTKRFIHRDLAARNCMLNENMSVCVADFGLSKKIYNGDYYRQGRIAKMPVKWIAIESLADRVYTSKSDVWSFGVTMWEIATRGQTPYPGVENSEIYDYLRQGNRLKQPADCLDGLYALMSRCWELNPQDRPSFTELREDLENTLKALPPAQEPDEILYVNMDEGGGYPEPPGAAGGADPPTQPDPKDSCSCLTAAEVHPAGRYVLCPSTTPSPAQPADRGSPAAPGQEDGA
# Sequence of Serine/threonine-protein kinase PAK 6 (Homo sapiens) (Q9NQU5 whole entry, looked up): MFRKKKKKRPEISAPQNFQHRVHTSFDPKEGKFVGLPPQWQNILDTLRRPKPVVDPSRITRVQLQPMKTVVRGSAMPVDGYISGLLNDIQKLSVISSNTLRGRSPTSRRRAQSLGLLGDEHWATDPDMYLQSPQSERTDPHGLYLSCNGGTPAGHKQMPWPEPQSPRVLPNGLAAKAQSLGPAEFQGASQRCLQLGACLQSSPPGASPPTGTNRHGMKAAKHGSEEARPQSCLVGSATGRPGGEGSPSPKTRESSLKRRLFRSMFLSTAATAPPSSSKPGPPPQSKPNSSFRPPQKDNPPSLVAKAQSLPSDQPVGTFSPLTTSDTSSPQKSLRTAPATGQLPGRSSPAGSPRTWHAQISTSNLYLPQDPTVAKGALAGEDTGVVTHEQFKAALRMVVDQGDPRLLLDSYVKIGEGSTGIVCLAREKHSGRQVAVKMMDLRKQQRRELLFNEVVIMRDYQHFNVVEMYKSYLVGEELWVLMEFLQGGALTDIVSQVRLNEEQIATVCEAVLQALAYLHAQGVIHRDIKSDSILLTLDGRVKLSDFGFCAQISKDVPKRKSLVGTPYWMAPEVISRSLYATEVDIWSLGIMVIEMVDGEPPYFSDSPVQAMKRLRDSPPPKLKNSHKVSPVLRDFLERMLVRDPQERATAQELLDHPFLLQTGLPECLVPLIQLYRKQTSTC
# Sequence of ALK tyrosine kinase receptor (Homo sapiens) (Q9UM73 19-1620 limits assumed): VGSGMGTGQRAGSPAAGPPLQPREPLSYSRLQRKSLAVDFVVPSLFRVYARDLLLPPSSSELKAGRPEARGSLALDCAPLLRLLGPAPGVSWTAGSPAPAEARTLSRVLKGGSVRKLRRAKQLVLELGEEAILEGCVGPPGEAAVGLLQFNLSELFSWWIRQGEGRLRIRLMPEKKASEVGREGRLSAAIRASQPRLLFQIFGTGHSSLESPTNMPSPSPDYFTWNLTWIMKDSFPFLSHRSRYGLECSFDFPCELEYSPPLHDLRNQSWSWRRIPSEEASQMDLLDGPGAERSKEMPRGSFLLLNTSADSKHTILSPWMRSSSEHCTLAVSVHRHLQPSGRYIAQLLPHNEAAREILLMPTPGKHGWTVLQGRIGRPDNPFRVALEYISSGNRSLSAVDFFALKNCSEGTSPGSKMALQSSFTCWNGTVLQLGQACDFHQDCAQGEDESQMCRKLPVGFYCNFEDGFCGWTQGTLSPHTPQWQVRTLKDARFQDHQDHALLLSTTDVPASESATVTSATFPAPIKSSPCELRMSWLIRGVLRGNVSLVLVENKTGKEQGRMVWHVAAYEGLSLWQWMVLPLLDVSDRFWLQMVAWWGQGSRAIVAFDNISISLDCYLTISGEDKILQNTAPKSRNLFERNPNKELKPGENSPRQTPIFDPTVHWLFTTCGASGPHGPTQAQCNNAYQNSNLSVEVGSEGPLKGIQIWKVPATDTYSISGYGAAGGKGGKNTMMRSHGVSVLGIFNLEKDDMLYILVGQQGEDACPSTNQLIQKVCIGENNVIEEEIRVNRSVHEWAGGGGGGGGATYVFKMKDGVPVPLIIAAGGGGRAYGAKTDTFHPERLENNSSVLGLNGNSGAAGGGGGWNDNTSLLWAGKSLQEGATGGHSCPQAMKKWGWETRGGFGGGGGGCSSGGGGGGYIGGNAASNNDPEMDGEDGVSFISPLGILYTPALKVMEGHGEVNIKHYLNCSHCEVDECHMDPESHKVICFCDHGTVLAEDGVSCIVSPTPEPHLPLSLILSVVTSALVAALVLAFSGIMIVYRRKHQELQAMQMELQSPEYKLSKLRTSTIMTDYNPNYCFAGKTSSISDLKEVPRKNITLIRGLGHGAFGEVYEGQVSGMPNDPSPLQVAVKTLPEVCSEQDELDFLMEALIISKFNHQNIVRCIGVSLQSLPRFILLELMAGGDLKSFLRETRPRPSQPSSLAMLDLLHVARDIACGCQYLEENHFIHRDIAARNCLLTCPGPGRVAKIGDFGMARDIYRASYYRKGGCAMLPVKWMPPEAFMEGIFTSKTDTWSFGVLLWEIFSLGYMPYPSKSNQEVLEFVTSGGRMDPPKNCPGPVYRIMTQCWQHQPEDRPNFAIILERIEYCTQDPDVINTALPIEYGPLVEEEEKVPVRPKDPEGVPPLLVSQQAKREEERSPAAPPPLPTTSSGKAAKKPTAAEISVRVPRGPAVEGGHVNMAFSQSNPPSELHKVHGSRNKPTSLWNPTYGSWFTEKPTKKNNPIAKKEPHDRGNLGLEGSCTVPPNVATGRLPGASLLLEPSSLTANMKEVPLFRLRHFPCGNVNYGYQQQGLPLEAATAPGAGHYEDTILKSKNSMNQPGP
# Sequence of Tyrosine-protein kinase ABL2 (Homo sapiens) (P42684 whole entry): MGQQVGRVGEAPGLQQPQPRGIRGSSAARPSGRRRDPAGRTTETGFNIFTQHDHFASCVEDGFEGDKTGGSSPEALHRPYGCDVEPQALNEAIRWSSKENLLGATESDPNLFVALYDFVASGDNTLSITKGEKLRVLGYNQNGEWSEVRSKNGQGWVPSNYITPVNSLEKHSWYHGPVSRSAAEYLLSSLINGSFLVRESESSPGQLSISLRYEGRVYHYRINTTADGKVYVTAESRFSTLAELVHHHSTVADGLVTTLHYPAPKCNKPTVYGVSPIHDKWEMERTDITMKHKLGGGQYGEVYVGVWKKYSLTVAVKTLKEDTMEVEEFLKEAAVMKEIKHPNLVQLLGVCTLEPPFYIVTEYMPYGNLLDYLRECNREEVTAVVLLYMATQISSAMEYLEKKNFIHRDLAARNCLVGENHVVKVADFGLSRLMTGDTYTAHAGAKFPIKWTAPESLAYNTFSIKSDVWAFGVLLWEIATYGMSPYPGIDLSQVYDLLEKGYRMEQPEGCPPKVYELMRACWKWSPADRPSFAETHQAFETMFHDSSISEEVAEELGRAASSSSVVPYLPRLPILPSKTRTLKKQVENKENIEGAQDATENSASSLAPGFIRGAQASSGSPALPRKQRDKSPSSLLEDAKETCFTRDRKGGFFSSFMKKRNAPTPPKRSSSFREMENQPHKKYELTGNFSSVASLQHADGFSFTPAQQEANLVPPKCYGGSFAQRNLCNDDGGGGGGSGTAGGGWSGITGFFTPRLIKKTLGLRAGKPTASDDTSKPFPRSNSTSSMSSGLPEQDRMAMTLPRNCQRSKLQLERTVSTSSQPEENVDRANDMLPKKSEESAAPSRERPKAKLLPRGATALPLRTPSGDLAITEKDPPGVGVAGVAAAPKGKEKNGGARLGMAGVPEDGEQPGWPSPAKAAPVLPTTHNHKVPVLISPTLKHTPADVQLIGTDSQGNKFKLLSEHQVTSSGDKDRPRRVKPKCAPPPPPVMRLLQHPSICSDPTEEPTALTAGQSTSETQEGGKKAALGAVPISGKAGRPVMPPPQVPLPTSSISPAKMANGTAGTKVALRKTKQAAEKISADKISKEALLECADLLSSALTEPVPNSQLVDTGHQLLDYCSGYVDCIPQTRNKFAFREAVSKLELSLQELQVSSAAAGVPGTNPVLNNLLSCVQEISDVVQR
SMILES,inhibition [1],inhibition [2],inhibition [3],inhibition [4],inhibition [5],inhibition [6],inhibition [7],inhibition [8],inhibition [9],inhibition [10],inhibition [11],inhibition [12],inhibition [13],inhibition [14],inhibition [15],inhibition [16],inhibition [17],inhibition [18],inhibition [19],inhibition [20]
N#Cc1c(NC(=O)c2ccc(F)cc2)sc2c1CCCC2,-6.51%,0.33%,1.93%,-0.63%,0.11%,-1.3%,2.69%,1.76%,2.3%,1.04%,-0.02%,0.83%,1.49%,1.79%,4.24%,-0.03%,1.01%,3.54%,2.41%,-1.93%
FC(F)(F)c1cccc(-c2nn3ncccc3c2-c2ccnc(Nc3ccc4c(c3)OCCO4)n2)c1,-1.75%,3.04%,9.11%,6.97%,36.6%,10.1%,50%,9.57%,45.2%,10.1%,32.5%,5.94%,30.6%,3.95%,30.4%,2.44%,3.89%,4.21%,32.1%,-5.2%
COC(=O)Nc1nc2ccc(Oc3ccc(NC(=O)Nc4cccc(Cl)c4)cc3)cc2[nH]1,-1.03%,3.36%,8.54%,15.3%,40.9%,37.5%,56.3%,35.7%,59.7%,23.3%,42.4%,7.43%,22%,6.59%,13.3%,1.45%,2.26%,12.3%,28.8%,-5.74%
COC(=O)Nc1nc2ccc(S(=O)(=O)c3ccc(NC(=O)Nc4cc(C(F)(F)F)ccc4F)cc3)cc2[nH]1,-4.19%,1.6%,-0.55%,2.6%,-0.47%,0.84%,3.17%,2.16%,4.69%,2.49%,1.15%,0.34%,1.69%,3.92%,9.87%,2.66%,3.54%,5.17%,6.34%,-5.56%
CN1CCC(n2cnc(-c3ccc(F)cc3)c2-c2ccnc(N)n2)CC1,-6%,3.04%,7%,2.82%,11.9%,-0.15%,7.75%,2.65%,6.83%,1.94%,5.74%,1.88%,8.15%,2.31%,8.97%,1.26%,4.21%,2.89%,7.64%,-3.77%
Nc1ncc(-c2cccc(S(N)(=O)=O)c2)c2scc(-c3ccc(F)c(Cl)c3)c12,-1.87%,35.4%,84.7%,69.4%,93.5%,64.2%,93.9%,55.3%,91.4%,5.83%,35%,62.6%,92.4%,60.5%,87.6%,4.32%,13.8%,35.4%,78.4%,-4.87%
CC(=O)Nc1cccc(C#Cc2cncnc2Nc2ccc(OCc3cccc(F)c3)c(Cl)c2)c1,-5.42%,-0.36%,1.79%,2.77%,1.25%,1.83%,2.92%,2.53%,2.16%,1.92%,1.79%,0.83%,3.28%,4.43%,8.55%,1.96%,6.45%,2.39%,5.22%,1.64%
CCn1c(-c2nonc2N)nc2cnc(Oc3cccc(NC(=O)c4ccc(N(C)C)cc4)c3)cc21,-2.65%,0.6%,9.02%,0.27%,1.9%,-1.02%,4.81%,2.14%,1.78%,1.38%,1.03%,2.77%,6.27%,1.77%,3.99%,0.57%,1.96%,2.48%,2.42%,-3.9%
CCn1c(-c2nonc2N)nc2c(C#CC(C)(C)O)nc(OC[C@H](N)c3ccccc3)cc21,77.3%,-1.28%,-0.66%,1.67%,2.25%,0.72%,1.98%,1.23%,1.98%,0.64%,7.77%,0.1%,2.5%,2.86%,2.9%,5.79%,9.07%,2.63%,3.84%,-1.29%
CCCN1CCC(c2ccc(Nc3nc(Nc4cc(F)ccc4C(N)=O)c4cc[nH]c4n3)c(OC)c2)CC1,-7.38%,4.38%,6.84%,4.63%,8.82%,1.91%,7.76%,3.87%,9.15%,3.58%,19.1%,3.53%,8.34%,1.86%,8.95%,97.5%,86.6%,2.8%,5.54%,17.1%
c1cc(-c2cnn3nc(N4CCOCC4)ccc23)nc(NC2CC2)n1,6.8%,2.12%,3.25%,3.02%,5.18%,3.02%,4.81%,2.61%,6.62%,2.17%,2.55%,3.63%,6.41%,3.71%,13.7%,2.05%,9.86%,3.73%,9.11%,-3.58%
COc1cc2ncn(-c3cc(OCc4ccccc4C(F)(F)F)c(C(=O)N(C)C)s3)c2cc1OC,-4.14%,1.36%,9.93%,2.27%,16.3%,1.09%,14.9%,2.35%,13.2%,-0.89%,1.37%,1.14%,17.4%,2.99%,18.7%,0.27%,0.78%,4.85%,11.8%,-0.33%
CCc1nn2ncccc2c1-c1ccnc(NC2CC2)n1,-4.39%,0.71%,4.01%,3.05%,6.43%,1.9%,4.54%,2.92%,7.3%,0.33%,1.06%,1.02%,4.43%,5.52%,6.81%,1.99%,5.07%,2.35%,5.86%,-2.55%

# Source: ChEMBL document CHEMBL1961873, “Compounds: GSK PKIS; Assays: Nanosyn kinase panel” (2012)
